This note sets out measurements from PubChem BioAssay AID430 (Sanford-Burnham Center for Chemical Genomics, 2006).

The whole screen tested about 63,000 compounds, of which about 1,100 (1.7%) were called active. This is one part of a sample in which actives are shown more often than they occur. Rule as the data show it: active = cytotoxicity above about 50%; inactive = the rest. Potency and affinity values are given separately.

The nature of this experiment: HPDE-C7 pancreatic duct cell viability loss – fluorescence, HTS (AID 430).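 Also: cells exposed to compound for 48 hours before viability readout; 0% = vehicle and 100% = reference cytotoxic drug.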 The note with it: HPDE-C7 pancreatic duct cells viability, at 10 µM, active compounds read high.
On to `C=CCn1c(SCc2csc(C)n2)nc2sc3c(c2c1=O)CCCCC3`, for which the cytotoxicity is 4.7% (inactive).
Regarding `COc1ccccc1C1CC(=O)Nc2cc3c(cc21)OCCO3` (stereo not given), the cytotoxicity was 54.4% (active).
Turning to `CCc1c(O)nc(SCC(=O)Nc2ccccc2)n(-c2ccccc2)c1=O`, the cytotoxicity is 23% (inactive).
Turning to `CCn1c(CSc2nccn2C)nc2cc(C(=O)O)ccc21`, the cytotoxicity was 2.6% (inactive).
For `CCOC(=O)c1c(C)oc2ccc(NS(=O)(=O)c3ccc4c5c(cccc35)C(=O)N4)cc12`, the cytotoxicity is 64.4% (active).
With `COc1ccccc1C1C=C(c2ccc(C)cc2)Nc2nnnn21` (stereo not given) the figure was -0.5% (inactive).
With `CCC(=O)Nc1nnc(SCC(=O)Nc2ccc(F)cc2)s1` the figure was 2.1% (inactive).
`CCc1nnc(NC(=O)CCN2C(=O)c3ccccc3S2(=O)=O)s1`: the cytotoxicity is -4.2% (inactive).
For `CC(OC(=O)C1CCN(S(=O)(=O)c2ccccc2)CC1)C(=O)Nc1ncc(Cl)cc1Cl` (stereo not given), the cytotoxicity is -0.7% (inactive).
In the case of `CC(C)COC(=O)C(N)C(C(=O)OCC(C)C)c1ccccc1` (stereo not given), the cytotoxicity was -6.4% (inactive).
With `CCCCCCOc1ccc(C(=O)n2cnc(N)n2)cc1` the figure was 71.3% (active); with `COc1ccc(NC(=O)c2nc[nH]c2C(=O)Nc2ccccc2C)cc1`, 55.3% (active); with `COc1ccc(-c2nc(SCC(=O)NCc3ccco3)c(-c3ccccc3)[nH]2)cc1OC`, -5.2% (inactive).
With `COc1ccc(-n2nnnc2SCC(=O)c2cc3ccccc3o2)cc1` the figure was -1.1% (inactive); with `CCS(=O)(=O)C(=C(Nc1ccc(OC)cc1)Nc1ccc(OC)cc1)S(=O)(=O)CC`, -21.8% (inactive); with `COc1ccc(OC)c(Nc2nc(-c3ccc(O)c(O)c3)cs2)c1`, 67.2% (active).
As to `CCOC(=O)N1CCN(S(=O)(=O)c2ccc(F)cc2)CC1`, the cytotoxicity was -1.6% (inactive).
On to `CC1CN(S(=O)(=O)c2ccc(C(=O)Nc3nnc(-c4ccc5c(c4)CCCC5)o3)cc2)CC(C)O1` (stereo not given), for which the cytotoxicity was 41.7% (inactive).
For the compound `O=P(c1ccccc1)(c1ccccc1)C(c1ccco1)N1CCOCC1` (stereo not given), the cytotoxicity was -5.8% (inactive).
For `O=C(O)CCCC(=O)Nc1nc(-c2ccccc2)cs1`, the cytotoxicity is 6.9% (inactive).
With `Cc1nnc2n(Cc3ccccc3)c(=O)c3c4c(sc3n12)CN(Cc1ccccc1)CC4` the figure was 11.3% (inactive); with `COc1cccc(-c2nc(N3CCCCC3)c3ccccc3n2)c1O`, -7.5% (inactive).
Turning to `COC(=O)C1=C(C)N(c2ccc(Cl)c(Cl)c2)C(=O)C1`, the cytotoxicity was 84.2% (active).
Turning to `COc1ccc(CCNC(=O)Cn2c(-c3nonc3N)nc3ccccc32)cc1OC`, the cytotoxicity is 6.6% (inactive).
Consider `CC1CCCC(NS(=O)(=O)c2ccc3c(c2)OCCO3)C1C` (stereo not given), for which the cytotoxicity is -7.8% (inactive).
Turning to `Cc1ccc(-c2cc(-c3ccccc3)c(C#N)c(N)n2)o1`, the cytotoxicity was 29.8% (inactive).
Regarding `COc1cccc(C=Nc2cc(C)on2)c1O`, the cytotoxicity is -3.2% (inactive).
On to `COc1ccc(C2=NOC(C(=O)NCc3ccc(F)cc3)C2)cc1` (stereo not given), for which the cytotoxicity is 63.5% (active).
For the compound `COc1ccc(C2=NOC(C(=O)NCc3ccc(F)cc3)C2)cc1OC` (stereo not given), the cytotoxicity is 55.2% (active).
On to `O=C(CN(Cc1ccco1)C(=O)CNS(=O)(=O)c1ccc(Cl)cc1)NCc1ccc(F)cc1`, for which the cytotoxicity is 70% (active).
Turning to `Cc1nnc(SCC(=O)Nc2ncc(Cc3ccc(F)cc3)s2)n1N`, the cytotoxicity is -7.7% (inactive).
On to `CC(=O)N1c2c(cc(Br)cc2S(=O)(=O)NCC2COc3ccccc3O2)CC1C` (stereo not given), for which the cytotoxicity was 13.1% (inactive).
With `COC(=O)CN1C(=O)CC(C)(C)S(=O)c2ccccc21` (stereo not given) the figure was -9.1% (inactive).
With `Cc1ccc(S(=O)(=O)C(C#N)c2nc3ccccc3nc2N2CCCC2)cc1C` (stereo not given) the figure was 53.9% (active).
Regarding `O=C(Cn1nnc2ccccc2c1=O)NC1CCCc2ccccc21` (stereo not given), the cytotoxicity is -10.4% (inactive).
On to `Cc1cc(C)c2nc(-c3ccccn3)cc(C(=O)Nc3cc(C)on3)c2c1`, for which the cytotoxicity is 6.6% (inactive).
With `Cc1onc(-c2ccccc2)c1C(=O)Nc1cccc2nsnc12` the figure was -11.7% (inactive).
Regarding `CCOC(=O)c1c(C)oc2c1cc(O)c1ccccc12`, the cytotoxicity was 15.4% (inactive).
For `COc1ccc(Nc2cc(C(=O)NCCCN3CCN(C)CC3)c3ccccc3n2)c(OC)c1`, the cytotoxicity is 2% (inactive).
For the compound `CN1C(=O)c2cccc(NC(=O)Cc3ccccc3)c2C1=O`, the cytotoxicity was -1.7% (inactive).
With `Cn1c(-c2nonc2NC(=O)c2ccc(C(C)(C)C)cc2)nc2ccccc21` the figure was -0.1% (inactive).
With `O=C(OCc1cc2ccccc2[nH]c1=O)c1ccco1` the figure was 20.9% (inactive).
With `N#Cc1cn(Cc2ccccc2)c2ccccc12`, the cytotoxicity is 6.7% (inactive).
With `Cc1ccccc1OCc1nc(-c2ccc(-n3cccc3)cc2)no1` the figure was 62.3% (active).
With `Cc1cc(C(=O)NCCCN2CCOCC2)n(-c2ccccc2)n1` the figure was 1.2% (inactive).
With `O=C(Nc1ccccn1)c1ccc2ccccc2n1` the figure was -1.6% (inactive); with `N#Cc1c(NC(=O)CSc2nnc(-c3ccncc3)n2CC2CCCO2)sc2c1CCCC2` (stereo not given), 4.8% (inactive); with `CC(CCc1ccccc1)NC(=O)C1CCN(S(=O)(=O)N2CCCCC2)CC1` (stereo not given), -21.3% (inactive).
`COc1ccc(-c2cc(-c3cccs3)c(C#N)c(SCC(=O)NCc3ccco3)n2)cc1`: the cytotoxicity was 52% (active).
Regarding `Nc1ccc(-c2nc3ccccc3[nH]2)cc1`, the cytotoxicity was -5.6% (inactive).
With `O=C1[C@H]2[C@@H](C(=O)N1c1cc(Cl)cc(Cl)c1)[C@]1(C(=O)Nc3ccccc31)N1CCC[C@@H]21` the figure was -1.8% (inactive).
On to `COC(=O)c1c(C)n(-c2ccccc2)c2ccc(O)cc12`, for which the cytotoxicity is 11.1% (inactive).
As to `N#CC1=C2SCN(c3ccccc3)CN2C(=O)CC1c1cccs1` (stereo not given), the cytotoxicity is -3.1% (inactive).
In the case of `Cc1ccc2[nH]c(=O)c(CN(CCN3CCOCC3)C(=O)Nc3ccc(F)cc3)cc2c1`, the cytotoxicity is 1.9% (inactive).
Turning to `CCOC(=O)CCc1nn(C)c(=O)c2ccccc12`, the cytotoxicity is -11.1% (inactive).
With `Cc1nc2cc(C(=O)OCC(=O)N(CC(C)C)C3CCS(=O)(=O)C3)ccc2n1-c1ccccc1` (stereo not given) the figure was -10.3% (inactive); with `CCSc1nnc(NC(=O)c2cc3c(s2)CCCC3)s1`, 7.4% (inactive).
As for `CCOC(=O)C1CCCN(C(=O)CN2CCN(Cc3ccc(Cl)cc3)C2=O)C1` (stereo not given), the cytotoxicity is -28.3% (inactive).
With `CCOC(=O)c1c(NC(=O)c2cccs2)sc(C)c1CC` the figure was -2.4% (inactive); with `Cc1csc2ncc(C(=O)Nc3ccc4c(c3)OCCO4)c(=O)n12`, -20.4% (inactive); with `CCOC(=O)C1=C(C)N=C2SC(C)C(=O)N2C1/C=C/c1ccccc1OC` (stereo not given), -8.3% (inactive).
Consider `O=C(NCCCn1ccnc1)c1cn(-c2ccccc2)nc1-c1ccccc1`, for which the cytotoxicity is -1.6% (inactive).
For `CC(C)n1c(C(=O)OCC(=O)NCc2ccc3c(c2)OCO3)cc2sccc21`, the cytotoxicity was 45% (inactive).
In the case of `O=C1NCCCC2c3c(cc(Br)c(O)c3Br)OC12N1CCOCC1` (stereo not given), the cytotoxicity was -5.7% (inactive).
Consider `O=C1CC(N2CCOCC2)C(=O)N1CCc1ccccc1` (stereo not given), for which the cytotoxicity is 5.1% (inactive).
With `Cn1c(=O)c2c(nc(SCC(=O)NC3CCCCC3)n2C)n(C)c1=O` the figure was -18.4% (inactive); with `CCc1ccc2[nH]c(=O)c(CN(Cc3ccc(OC)cc3)Cc3nnnn3CCOC)cc2c1`, 9.3% (inactive); with `O=C(Oc1ccc2c(c1)OCO2)c1cccs1`, -3.4% (inactive).
Turning to `Cc1cccc(NC(=O)N2CCC(NC(=O)c3ccccc3C)CC2)c1`, the cytotoxicity was 2.1% (inactive).
For the compound `CCC(C)NC(=O)NC1C(NC(=O)NC(C)CC)N(C)C(=O)N1C` (stereo not given), the cytotoxicity is -7.6% (inactive).
Consider `COc1ccc(-c2cn3cccnc3n2)cc1NC(=O)C1CCCC1`, for which the cytotoxicity is -13.7% (inactive).
With `Clc1ccccc1Cn1nnc2c(N3CCCC3)ncnc21` the figure was 5% (inactive).
With `C=CCNc1nc(NCc2ccccc2)c(C#N)c2c1CN(C)CC2`, the cytotoxicity is 14.5% (inactive).
Regarding `CCOC(=O)C1CCN(Cc2ccc(OC)c(C)c2OC)CC1`, the cytotoxicity was 2.2% (inactive).
Consider `CCCOC(=O)c1ccc(NC(=O)c2cnccn2)cc1`, for which the cytotoxicity was -2% (inactive).
`COc1cc(NC(=O)Nc2cccc(Cl)c2)c(OC)cc1NC(=O)CN1CCCCC1`: the cytotoxicity is 83.1% (active).
In the case of `O=C(c1cc(-c2cccs2)on1)N1CCN(c2ccc(F)cc2)CC1`, the cytotoxicity is 11.3% (inactive).
On to `COc1ccc(CC(=O)Nc2ccc(-c3noc(-c4cc(OC)c(OC)c(OC)c4)n3)cc2)cc1`, for which the cytotoxicity is -2.7% (inactive).
In the case of `CC1C(=O)CCC1(C(=O)O)c1ccccc1` (stereo not given), the cytotoxicity was 9.4% (inactive).
In the case of `CN(C)CCCN1c2ccccc2CCc2ccc(Cl)cc21`, the cytotoxicity is 31.8% (inactive).
With `CCOC(=O)Cn1c(=O)oc2cc(S(=O)(=O)N3CCCc4ccccc43)ccc21`, the cytotoxicity is 3.6% (inactive).
Take `Cc1cc(NC(=O)C2CCCN(S(=O)(=O)c3c(C)noc3C)C2)no1` (stereo not given): the cytotoxicity was 9.5% (inactive).
In the case of `CC(=O)NC1CC2CCCC(C1)N2S(=O)(=O)c1ccccc1` (stereo not given), the cytotoxicity is -17.7% (inactive).
Consider `CCCCCC(=O)Nc1ccc(Cl)cn1`, for which the cytotoxicity is -14.3% (inactive).
As for `CCCn1c(NC(=O)c2ccc(C)cc2)nc2ccccc21`, the cytotoxicity is -34.1% (inactive).
In the case of `CC(C)OC(=O)CSc1nnc(-c2cnccn2)n1-c1ccc(Cl)cc1`, the cytotoxicity is 9.2% (inactive).
Take `O=C(NC1CC2CCCC(C1)N2S(=O)(=O)c1ccccc1)c1ccccc1` (stereo not given): the cytotoxicity is -1.3% (inactive).
With `CCC(NC(=O)Nc1ncccc1C)(C(F)(F)F)C(F)(F)F` the figure was -6.7% (inactive); with `Cc1ccc(-c2ccc(=O)n(CCC(=O)NCCN3CCCCC3C)n2)cc1` (stereo not given), 5.1% (inactive).
With `CCCSc1nnc2n(Cc3ccccc3)c(=O)c3c4c(sc3n12)CCC4` the figure was 52.7% (active); with `CCc1cc(-c2[nH]ncc2-c2ccc3c(c2)OCO3)c(O)cc1O`, 46.1% (inactive); with `Cc1cccnc1NCC(O)COc1ccccc1` (stereo not given), -2.3% (inactive).
As to `Cc1cccc(CN2CCN(C(=O)c3ccccc3F)CC2)c1`, the cytotoxicity was 5.3% (inactive).
With `Oc1ccc(CN2CCN(Cc3ccccc3)CC2)c2cccnc12`, the cytotoxicity is 6.2% (inactive).
On to `COc1ccc2c(c1)c(C(O)CN1CCN(Cc3ccc4c(c3)OCO4)CC1)c(C)n2C` (stereo not given), for which the cytotoxicity was 21.3% (inactive).
